About 2,100 (43%) of roughly 4,900 compounds were called active.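 The calls were made as follows: active = thallium signal inhibited by more than 5 SD of the compound-free buffer control wells, on both duplicate plates; inactive = the rest.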 The set was probably picked from earlier hits. Only a selection was taken, and actives are over-represented in it overall.
biological target: Potassium channel subfamily K member 9 (Homo sapiens) (UniProt Q9NPC2); test: blockers of human TASK-3 (KCNK9) channel – HEK293 cells, thallium flux, duplicate, confirmation (AID 492992); conditions: FluxOR thallium flux fluorescence, at 10 µM; stronger effect = higher value;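 as to inhibition: 0% = assay buffer control wells without compound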
Sequence (Q9NPC2 whole entry, looked up): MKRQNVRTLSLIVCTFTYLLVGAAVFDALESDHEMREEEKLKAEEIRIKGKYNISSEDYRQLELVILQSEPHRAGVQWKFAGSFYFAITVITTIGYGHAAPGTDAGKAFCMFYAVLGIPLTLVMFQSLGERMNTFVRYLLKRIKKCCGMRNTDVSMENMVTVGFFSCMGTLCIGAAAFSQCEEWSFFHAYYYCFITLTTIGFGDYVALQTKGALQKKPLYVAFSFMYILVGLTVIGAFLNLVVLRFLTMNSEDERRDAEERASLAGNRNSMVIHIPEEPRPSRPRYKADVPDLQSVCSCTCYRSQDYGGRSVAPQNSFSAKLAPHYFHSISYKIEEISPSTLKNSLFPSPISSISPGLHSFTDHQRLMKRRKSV

| Structure (SMILES) | inhibition |
| --- | --- |
| CCCCCCN=C(CC)c1c(O)n(CCCC)c(=O)[nH]c1=O | 46.5% (active) |
| CC(C)(C)c1ccc(OC(=O)N2CCCCC2)cc1 | inactive |
| CC(C)n1c(=O)c(C=Nc2ccc(Br)cc2)c(O)n(Cc2ccco2)c1=O | inactive |
| CC(C)(C)c1ccc(CN2C(=O)CN=C(c3ccccc3)c3ccccc32)cc1 | 59% (active) |
| CCOC(=O)C1SC2(C(F)(F)C(F)F)CC1(O)c1c(c(OC)c3occc3c1OC)O2 (stereo unspecified) | 23.5% (active) |
| CCCCCCCCCCCCn1ccc(=N)cc1 | 52.5% (active) |

Reference: PubChem BioAssay AID492992 (Johns Hopkins Ion Channel Center, 2010)
